We go through one compound from PubChem BioAssay (NCATS).

Assay [1] addresses Vitamin D3 receptor (Homo sapiens) (UniProt P11473). As to the kind of experiment: qHTS assay for small molecule agonists of vitamin D receptor signaling (AID 588543; calls by dose curve;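 also: 0% = DMSO basal and 100% = reference agonist control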). The essentials:
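GeneBLAzer VDR-UAS-bla HEK293T cells in 2% charcoal-stripped FBS medium were dosed with compound titrations for 16 h at 37 °C; CCF4 β-lactamase readout (405 nm ex, 460/530 nm em). EC50 and efficacy from Hill fits, normalized to 50 nM calcitriol (100%) and DMSO (0%).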

The nature of assay [2]: qHTS assay for small molecule agonists of retinoid X receptor alpha signaling (AID 588544; calls by dose curve;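 as to activation: 0% = DMSO basal wells and 100% = reference agonist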). To be noted: HEK293T RXRa-UAS-bla, beta-lactamase reporter, 18 h; 530 nm emission. In general terms: qHTS replaces the single test concentration by a dilution series.
Assay [3] addresses Retinoic acid receptor RXR-alpha (Homo sapiens) (UniProt P19793). The assay is described as above.
For assay [4], the target named is Thyroid hormone receptor beta (Homo sapiens) (UniProt P10828). As to the kind of experiment: qHTS assay for small molecule agonists of thyroid hormone receptor beta signaling (AID 588545; calls by dose curve). Put shortly:
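Agonist activity was read as beta-lactamase CCF4 fluorescence (405 ex, 460/530 em), scaled between DMSO (0%) and 10 nM T3 (100%), then Hill-fitted for EC50 and efficacy. HEK 293 TR-UAS-bla cells in 2% charcoal/dextran FBS medium were exposed 18 h at 37 C.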

Assay [5] is described as follows: qHTS assay for small molecule antagonists of retinoid X receptor alpha signaling (AID 588546; active = well fitted inhibition curve with a large enough effect in the signal ratio, with a control signal flat, not every such curve was filed as active; the % refers to the signal ratio;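 also: cells stimulated with 9-cis-retinoic acid as agonist; % is scaled to controls: 0 for no effect and ±100 for the full control effect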). The following applies: HEK293T RXRa-UAS-bla, beta-lactamase ratio, antagonist mode; measured here: W530 green channel, cytotoxicity proxy. The essentials: (§1)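 Beta-lactamase reporter inhibition, read as CCF4 fluorescence ratio (ex 405, em 460/530 nm) after 2 h at RT. HEK293T UAS-bla cells, 2500/well, were stimulated with 9-cis-RA at 500 or 100 nM final alongside test compound for 18 h at 37 C.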

In assay [6] the target is Retinoic acid receptor RXR-alpha (Homo sapiens) (UniProt P19793). Described as above. To be noted: HEK293T RXRa-UAS-bla, beta-lactamase ratio, antagonist mode. The essentials: as §1
The target in assay [7] is Thyroid hormone receptor beta (Homo sapiens) (UniProt P10828). The experiment in a line: qHTS assay for small molecule antagonists of thyroid hormone receptor beta signaling (AID 588547; active = well fitted inhibition curve with a large enough effect in the signal ratio, with a control signal flat, not every such curve was filed as active; the % refers to the signal ratio;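 also: cells stimulated with 0.4 nM T3 agonist during compound exposure; series mostly up to about 77 µM; % is scaled to controls: 0 for no effect and ±100 for the full control effect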). The following applies: TR-UAS-bla HEK293, beta-lactamase ratio, antagonist mode, 18 h. The essentials: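 TR-UAS-bla GripTite HEK293 cells in 2% charcoal/dextran FBS medium; compounds 0.59 nM to 92 uM with T3 at 0.4nM final, 18 h at 37 C. Beta-lactamase read by CCF4 fluorescence (460/530 nm); Hill fits gave IC50 and efficacy.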

In assay [8] the target is Voltage-gated inwardly rectifying potassium channel KCNH2 (Homo sapiens) (UniProt Q12809). As to the kind of experiment: qHTS Assay for Small Molecule Inhibitors of the Human hERG Channel Activity (AID 588834).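 Also: top concentration of the series differs between compounds; % is scaled to controls: 0 for no effect and ±100 for the full control effect; lower thallium flux fluorescence means stronger hERG block; nearly all actives have a fitted effect of over 50% in size.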 Put shortly: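 In hERG-transduced U2OS cells, dye-loaded for 1 hr at room temperature in dark, test compounds incubated 10 min at 37 °C before thallium stimulation. AC50 values derived by Hill modelling of concentration-response.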

Assay [9] is described as follows: qHTS assay for small molecule activators of the p53 signaling pathway (AID 651743; active = well fitted activation curve with a large enough effect in the signal ratio, not every such curve was filed as active; the % refers to the signal ratio; also: series mostly up to about 92 µM; % of control where 0% means no effect). To be noted: HCT-116 p53RE-bla, beta-lactamase FRET ratio, 16 h; activation: stronger effect = higher value. Put shortly: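 Following 16 hours of compound exposure at 37 C, HCT-116 cells bearing the p53RE-bla reporter were loaded with LiveBLAzer B/G FRET substrate for 2 hours at room temperature and fluorescence intensity was recorded.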

The nature of assay [10]: qHTS assay for small molecule activators of the nuclear factor-kappa B (NF-kB) signaling pathway (AID 651749; active = well fitted activation curve with a large enough effect in the signal ratio; the % refers to the signal ratio; also: series mostly up to about 77 µM; % of control where 0% means no effect). To be noted: NF-kB-bla ME-180 cells, beta-lactamase FRET ratio, 16 h; activation: stronger effect = higher value. Put shortly: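 In this qHTS format, compounds acting as activators increase NF-kB-driven beta-lactamase in ME-180 cells, measured as disrupted FRET after 16 hr exposure at 37C and 5% CO2.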

A short description of assay [11]: qHTS assay for small molecule disruptors of the mitochondrial membrane potential - 1 hr assay (AID 651754; calls by dose curve; also: % is scaled to controls: 0 for no effect and ±100 for the full control effect; nearly all actives have a fitted effect of over 35% in size). The essentials: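 Loss of mitochondrial potential shifts the cationic dye from red mitochondrial aggregates to green cytoplasmic monomers. Cells (HepG2) are treated with compound for 1 hr before a 30 min dye incubation at 37C.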
Assay [12] in a line: qHTS assay for small molecule disruptors of the mitochondrial membrane potential - 5 hr assay (AID 651755; calls by dose curve; also: % is scaled to controls: 0 for no effect and ±100 for the full control effect; nearly all actives have a fitted effect of over 40% in size). The essentials: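 Read-out: ratiometric Mito-MPS fluorescence, green monomer (ex 490/em 535) vs red mitochondrial aggregate (ex 540/em 590). HepG2 cells treated 5 hr at 37C before 30 min dye loading.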
Assay [13] deals with Tumor necrosis factor (Homo sapiens) (UniProt P01375). The experiment in a line: qHTS assay to identify small molecules that stimulate Tumor Necrosis Factor-alpha (TNF-alpha) secretion (AID 651757; active = well fitted curve in the direction sought with a large enough effect in the signal ratio; the % refers to the signal ratio; also: 0% is about no effect). The essentials:
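Human monocytic THP-1 cells are plated, treated with compound and held at 37 C for 17 hrs. Labeled anti-TNF-alpha antibody mixture is then added; after 3 hr at room temperature, TR-FRET signal reports secreted TNF-alpha.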

Assay [14] is described as follows: qHTS assay for environmental chemicals that activate the Aryl hydrocarbon Receptor (AhR) signaling pathway (AID 651777). Also: % of control where 0% means no effect; nearly all actives have a fitted effect of over 15% in size. The following applies: 1A2-DRE human hepatoma cells, luciferase, 24 h; activation: stronger effect = higher value. The essentials: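 Stable CYP1A2 promoter/DRE-luciferase human hepatoma line treated 24 hr; One-Glo luminescence, 30 min RT.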
Assay [15] deals with Peroxisome proliferator-activated receptor alpha (Homo sapiens) (UniProt Q07869). The experiment in a line: qHTS assay for small molecule agonists of the peroxisome proliferator-activated receptor alpha (PPARalpha) signaling pathway (AID 651778). Also: % of control where 0% means no effect. To be noted: PathHunter PPARalpha complementation, chemiluminescence, 6 h; stronger effect = higher value. Put shortly: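 Enzyme-fragment complementation assay in which ligand-bound PPARalpha translocates and forms an active enzyme that generates chemiluminescence. Cells were plated overnight, exposed to compound for 6 hr at 37 C, and then given detection reagent for 60 min at room temperature.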

Assay [16] can be described thus: qHTS assay for small molecule agonists of the antioxidant response element (ARE) signaling pathway measured by Nrf2-dependant transcriptional activity (AID 720636; active = well fitted curve in the direction sought with a large enough effect in the repeat runs; an effect the other way counts as inactive or inconclusive;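 also: HepG2 cells with an ARE-driven luciferase reporter; % of control where 0% means no effect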). Put shortly:
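Reporter gene assay, HepG2 ARE-luc: 16 hr compound, 37 C, 5% CO2; read-out luciferase luminescence.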

Assay [17] is described as follows: qHTS assay for small molecule antagonists of the retinoid-related orphan receptor gamma (ROR-gamma) signaling pathway - cell viability counter screen (AID 720652; active = well fitted curve in the direction sought with a large enough effect in the repeat runs; an effect the other way counts as inactive or inconclusive;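 also: CHO reporter cells with doxycycline-induced ROR-gamma expression; series mostly up to about 92 µM; compound exposure lasted 16 hr before ATP read; % is scaled to controls: 0 for no effect and ±100 for the full control effect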). The essentials:
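Steps: seed CHO cells bearing TET-inducible ROR and ROR response element-luciferase; rest 5 hr at 37 C; add compound, then doxycycline; incubate 16 hr; add CellTiter-Glo and read luminescence as ATP-based viability.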

The nature of assay [18]: qHTS assay for cell viability of HEK293 cells (AID 743288). Also: % is scaled to controls: 0 for no effect and ±100 for the full control effect; nearly all actives have a fitted effect of over 50% in size. The following applies: ATP luminescence (CellTiter-Glo), 18 h; max response: stronger effect = lower value. Put shortly:
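After 18 h compound exposure at 37 C, parental HEK293 cells (2,000/well) are lysed with CellTiter-Glo and luminescence is read following 30 min at room temperature.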

Assay [19] is described as follows: qHTS assay for cell viability of the p53RE-bla HCT-116 cell line (AID 743292). Also: % is scaled to controls: 0 for no effect and ±100 for the full control effect; nearly all actives have a fitted effect of over 55% in size. Put shortly:
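Readout: CellTiter-Glo luminescence after 30 min RT. Treatment: compounds in DMSO, 16 h, 37 C. Cells: CellSensor p53RE-bla HCT-116, 4,000/well, preincubated 5 h.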

Assay [20] has as its target Glutathione peroxidase 1 (Homo sapiens) (UniProt P07203). The experiment in a line: Primary qHTS Assay for Inhibitors of Recombinant Selenoprotein Glutathione Peroxidase 1 (GPX1) (AID 1845191). Also: nearly all actives have a fitted effect of over 65% in size. Put shortly:
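GR-coupled readout: NADPH consumption tracked by fluorescence, ex 340/em 450 nm, at t=0 and after 15 min at RT. Final mix 10 nM GPX1, 1 mM GSH, 0.5 mM CHP, 0.5 mM NADPH, 100 nM GR, 0.01% BSA, following 30 min enzyme–compound preincubation.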

Assay [21] addresses Phospholipid hydroperoxide glutathione peroxidase GPX4 (Homo sapiens) (UniProt P36969). As to the kind of experiment: Primary qHTS Assay for Inhibitors of Recombinant Selenoprotein Glutathione Peroxidase 4 (GPX4) (AID 1845192). Also: nearly all actives have a fitted effect of over 65% in size. The essentials:
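Steps: GPX4 plus compound, 30 min RT; add GR/GSH/NADPH master mix; start with cumene hydroperoxide; read 340/450 nm fluorescence at 0 and 15 min. Finals were 200 nM GPX4, 1 mM GSH, 0.5 mM CHP, 0.5 mM NADPH, 100 nM GR.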

Assay [22] concerns the target Nuclear receptor subfamily 1 group I member 2 (Rattus norvegicus) (UniProt Q9R1A7). As to the kind of experiment: qHTS assay for small molecule activators of the rat pregnane X receptor (rPXR) signaling pathway (AID 651751; call rule not given here; also: 0% is about no effect). To be noted: rPXR reporter cells, luciferase (One-Glo), 24 h.
A short description of assay [23]: qHTS assay for small molecule activators of the human pregnane X receptor (PXR) signaling pathway (AID 720659; call rule not given here; also: 0% is about no effect).

Where “and” joins values, the source holds several entries; their conditions need not be identical. Equal entries are not always repeated. Inconclusive results are not listed. Calls of active or inactive are those of the source. Unless noted, calls follow the shape of the dose curve; as a rule, active = well fitted curve in the direction sought with a large enough effect; inconclusive = small, poorly fitted or top-dose-only effect, or another doubt; inactive = no such curve, though single readings can be large; an effect the other way counts as inactive or inconclusive.

Thyroid hormone receptor beta (Homo sapiens), sequence (P10828 whole entry, looked up): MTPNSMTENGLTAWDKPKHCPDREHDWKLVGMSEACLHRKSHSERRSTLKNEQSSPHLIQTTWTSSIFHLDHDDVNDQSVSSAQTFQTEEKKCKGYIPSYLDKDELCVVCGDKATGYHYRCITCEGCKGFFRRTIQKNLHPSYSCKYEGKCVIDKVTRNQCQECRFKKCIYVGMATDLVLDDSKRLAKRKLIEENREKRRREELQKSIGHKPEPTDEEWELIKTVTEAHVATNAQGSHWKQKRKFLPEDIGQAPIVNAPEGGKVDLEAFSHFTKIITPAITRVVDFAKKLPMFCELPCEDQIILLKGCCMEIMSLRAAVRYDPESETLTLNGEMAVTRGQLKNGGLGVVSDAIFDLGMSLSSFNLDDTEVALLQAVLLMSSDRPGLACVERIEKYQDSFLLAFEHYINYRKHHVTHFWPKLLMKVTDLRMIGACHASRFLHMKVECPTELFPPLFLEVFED
Retinoic acid receptor RXR-alpha (Homo sapiens), sequence (P19793 whole entry, looked up): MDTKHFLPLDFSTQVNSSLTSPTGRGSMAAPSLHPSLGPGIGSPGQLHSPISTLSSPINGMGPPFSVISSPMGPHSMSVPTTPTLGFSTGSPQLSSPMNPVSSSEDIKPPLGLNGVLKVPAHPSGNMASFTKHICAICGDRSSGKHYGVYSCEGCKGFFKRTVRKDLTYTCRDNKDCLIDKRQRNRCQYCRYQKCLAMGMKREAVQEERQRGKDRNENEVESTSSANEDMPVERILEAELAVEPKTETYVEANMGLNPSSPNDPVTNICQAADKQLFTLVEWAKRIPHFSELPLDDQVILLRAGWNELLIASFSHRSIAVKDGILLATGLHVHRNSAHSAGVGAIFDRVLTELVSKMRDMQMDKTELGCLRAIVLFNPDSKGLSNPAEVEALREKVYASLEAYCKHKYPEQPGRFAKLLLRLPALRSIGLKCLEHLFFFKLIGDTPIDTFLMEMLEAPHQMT
Vitamin D3 receptor (Homo sapiens), sequence (P11473 whole entry, looked up): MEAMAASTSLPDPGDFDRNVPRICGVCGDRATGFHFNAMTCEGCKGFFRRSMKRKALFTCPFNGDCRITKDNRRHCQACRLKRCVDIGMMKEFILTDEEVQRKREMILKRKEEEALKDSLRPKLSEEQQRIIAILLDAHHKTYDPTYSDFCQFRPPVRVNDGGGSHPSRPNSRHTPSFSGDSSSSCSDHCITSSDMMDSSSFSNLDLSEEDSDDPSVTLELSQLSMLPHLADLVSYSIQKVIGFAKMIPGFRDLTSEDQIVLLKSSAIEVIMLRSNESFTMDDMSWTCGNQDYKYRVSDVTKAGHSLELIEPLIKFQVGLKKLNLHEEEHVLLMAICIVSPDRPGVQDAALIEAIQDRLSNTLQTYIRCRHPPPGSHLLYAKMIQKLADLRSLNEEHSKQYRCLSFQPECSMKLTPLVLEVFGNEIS
Nuclear receptor subfamily 1 group I member 2 (Rattus norvegicus), sequence (Q9R1A7 whole entry, looked up): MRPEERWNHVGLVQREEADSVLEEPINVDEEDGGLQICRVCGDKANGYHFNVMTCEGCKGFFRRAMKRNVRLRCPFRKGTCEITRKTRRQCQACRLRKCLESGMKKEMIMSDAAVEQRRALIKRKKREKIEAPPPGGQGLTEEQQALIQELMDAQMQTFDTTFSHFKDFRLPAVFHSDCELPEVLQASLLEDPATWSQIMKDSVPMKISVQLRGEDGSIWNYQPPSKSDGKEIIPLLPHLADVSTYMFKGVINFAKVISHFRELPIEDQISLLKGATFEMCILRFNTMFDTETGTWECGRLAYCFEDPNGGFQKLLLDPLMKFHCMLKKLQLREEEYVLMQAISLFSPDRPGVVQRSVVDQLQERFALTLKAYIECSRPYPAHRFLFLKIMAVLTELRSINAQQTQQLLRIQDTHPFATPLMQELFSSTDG
Peroxisome proliferator-activated receptor alpha (Homo sapiens), sequence (Q07869 whole entry, looked up, the tested form may be a part): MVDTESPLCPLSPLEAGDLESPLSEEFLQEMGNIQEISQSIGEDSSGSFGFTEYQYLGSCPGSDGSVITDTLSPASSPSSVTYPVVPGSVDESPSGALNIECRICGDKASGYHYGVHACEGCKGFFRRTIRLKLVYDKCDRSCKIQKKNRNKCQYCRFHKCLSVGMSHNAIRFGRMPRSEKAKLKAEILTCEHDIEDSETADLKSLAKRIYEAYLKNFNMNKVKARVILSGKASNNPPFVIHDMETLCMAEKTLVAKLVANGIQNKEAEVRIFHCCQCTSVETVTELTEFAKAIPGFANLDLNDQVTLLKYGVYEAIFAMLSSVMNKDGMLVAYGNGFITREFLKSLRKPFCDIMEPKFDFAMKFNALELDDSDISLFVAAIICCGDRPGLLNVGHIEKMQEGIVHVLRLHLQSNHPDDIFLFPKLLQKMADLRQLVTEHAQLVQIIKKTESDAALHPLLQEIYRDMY
Glutathione peroxidase 1 (Homo sapiens), sequence (P07203 whole entry, looked up): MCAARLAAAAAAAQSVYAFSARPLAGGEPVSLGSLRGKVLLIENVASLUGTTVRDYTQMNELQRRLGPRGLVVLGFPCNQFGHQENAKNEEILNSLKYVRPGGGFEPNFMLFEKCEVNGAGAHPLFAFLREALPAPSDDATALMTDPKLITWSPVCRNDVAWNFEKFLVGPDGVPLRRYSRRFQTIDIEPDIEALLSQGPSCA
Phospholipid hydroperoxide glutathione peroxidase GPX4 (Homo sapiens), sequence (P36969 whole entry, looked up): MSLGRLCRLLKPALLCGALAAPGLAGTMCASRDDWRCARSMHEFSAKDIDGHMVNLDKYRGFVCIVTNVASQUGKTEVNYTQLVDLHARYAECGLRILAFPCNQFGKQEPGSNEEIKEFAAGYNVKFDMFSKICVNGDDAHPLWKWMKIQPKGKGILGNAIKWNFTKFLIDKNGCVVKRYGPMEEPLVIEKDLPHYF
Voltage-gated inwardly rectifying potassium channel KCNH2 (Homo sapiens), sequence (Q12809 whole entry, looked up): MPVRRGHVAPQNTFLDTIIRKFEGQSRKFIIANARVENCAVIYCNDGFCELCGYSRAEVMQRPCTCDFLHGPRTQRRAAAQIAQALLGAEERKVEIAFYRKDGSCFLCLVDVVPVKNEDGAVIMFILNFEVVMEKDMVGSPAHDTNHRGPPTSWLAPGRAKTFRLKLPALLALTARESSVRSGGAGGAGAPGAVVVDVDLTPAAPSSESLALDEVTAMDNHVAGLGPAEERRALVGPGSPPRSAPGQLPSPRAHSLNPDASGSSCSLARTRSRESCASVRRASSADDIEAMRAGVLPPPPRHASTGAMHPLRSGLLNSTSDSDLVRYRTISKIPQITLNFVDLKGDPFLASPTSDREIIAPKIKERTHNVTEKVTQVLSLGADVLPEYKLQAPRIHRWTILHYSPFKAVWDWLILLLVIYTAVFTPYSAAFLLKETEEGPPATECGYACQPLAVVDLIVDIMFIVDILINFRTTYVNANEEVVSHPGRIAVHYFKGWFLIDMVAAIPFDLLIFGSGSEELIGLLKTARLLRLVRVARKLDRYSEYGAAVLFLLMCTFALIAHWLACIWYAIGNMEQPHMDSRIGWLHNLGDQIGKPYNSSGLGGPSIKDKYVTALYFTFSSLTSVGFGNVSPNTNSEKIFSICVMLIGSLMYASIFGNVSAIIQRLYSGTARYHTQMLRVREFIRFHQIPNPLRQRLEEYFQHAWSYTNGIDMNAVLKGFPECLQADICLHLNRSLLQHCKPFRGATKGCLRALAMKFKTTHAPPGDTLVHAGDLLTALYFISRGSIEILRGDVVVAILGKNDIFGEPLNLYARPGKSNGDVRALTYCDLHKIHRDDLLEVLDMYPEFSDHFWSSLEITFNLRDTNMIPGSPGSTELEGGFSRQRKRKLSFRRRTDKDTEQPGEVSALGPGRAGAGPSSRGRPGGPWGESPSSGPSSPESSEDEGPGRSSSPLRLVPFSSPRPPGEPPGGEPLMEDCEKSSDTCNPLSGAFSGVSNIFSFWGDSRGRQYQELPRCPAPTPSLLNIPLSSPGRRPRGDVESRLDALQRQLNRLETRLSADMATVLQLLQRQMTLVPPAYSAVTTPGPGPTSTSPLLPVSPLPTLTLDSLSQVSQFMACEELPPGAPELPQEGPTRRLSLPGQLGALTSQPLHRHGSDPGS
Tumor necrosis factor (Homo sapiens), sequence (P01375 whole entry, looked up): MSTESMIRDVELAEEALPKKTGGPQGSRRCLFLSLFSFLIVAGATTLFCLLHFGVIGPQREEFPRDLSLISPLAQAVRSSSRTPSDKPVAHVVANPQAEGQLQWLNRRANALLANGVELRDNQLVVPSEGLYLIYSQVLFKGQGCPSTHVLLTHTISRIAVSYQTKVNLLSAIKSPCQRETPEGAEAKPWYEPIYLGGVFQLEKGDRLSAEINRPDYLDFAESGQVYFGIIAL

Turning to `Cc1ccccc1O`, the Potency result in [1], in assay [4], in [8], in assay [11], in [12] and in assay [16] was “inactive” in each case. In addition, the Potency entry in assay [20] and in assay [21] was “inactive” in each case. In addition, the max response is -16.4% and 2.5% in assay [2]; -8.36% and -9.93% in [5]; -5.98% (inactive) and 4.44% (inactive) in assay [6]; -1.66% (inactive) and -0.689% (inactive) in assay [15]; -5.04% (inactive) and -4.42% (inactive) in [18]; 0.289% (inactive) and -3.94% (inactive) in assay [22]. The result in assay [3], in assay [13], in assay [17], in [19] and in assay [23] was inactive. Besides, the activity change % (negative = inhibition) in assay [7] is -12.9% (inactive) and -0.275% (inactive). The activation in assay [9] is -4.62% (inactive) and -1.52% (inactive); in assay [10] it was 0.871% (inactive) and 6.75% (inactive); in assay [14] it was -0.175% (inactive) and -0.566% (inactive).
